# Results as given in paper PMC7862700, “An all-to-all approach to the identification of sequence-specific readers for epigenetic DNA modifications on cytosine”.
# What was measured:
# Assay in all cases: DAPPL (digital affinity profiling via proximity ligation, sequencing); 10 mM Tris-HCl pH 7.5, 50 mM NaCl, 1 mM DTT, 4% glycerol, room temperature, 30 min; GST-TFs on glutathione beads, 16-mer random dsDNA library, 0.1% formaldehyde crosslink after washing; high values mean tight binding
# Conditions in all cases: protein: recombinant; tags: N-terminal GST; dsDNA, one strand shown
# [1] = biological target: T1, FLI1 (Homo sapiens, UniProt Q01543 1-452)
# T1 sequence: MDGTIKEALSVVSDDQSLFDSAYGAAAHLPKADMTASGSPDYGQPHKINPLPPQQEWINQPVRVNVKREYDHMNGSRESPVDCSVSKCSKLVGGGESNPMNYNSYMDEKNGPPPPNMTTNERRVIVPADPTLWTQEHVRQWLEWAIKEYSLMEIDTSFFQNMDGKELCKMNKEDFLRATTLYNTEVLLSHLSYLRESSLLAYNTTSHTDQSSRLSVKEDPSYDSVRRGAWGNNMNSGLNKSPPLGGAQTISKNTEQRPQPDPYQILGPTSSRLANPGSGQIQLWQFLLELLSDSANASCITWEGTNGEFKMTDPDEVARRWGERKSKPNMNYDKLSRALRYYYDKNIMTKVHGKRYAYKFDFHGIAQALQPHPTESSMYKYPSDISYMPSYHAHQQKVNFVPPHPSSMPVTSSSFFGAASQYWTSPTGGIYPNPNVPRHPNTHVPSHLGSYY
# Procedure, shortened: (§1)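 A tag-only sample was pooled with DNA-barcoded human transcription factors that had been expressed in yeast as GST fusions and captured on glutathione beads. The pools were incubated for 30 min at room temperature with 200 nmole of a random double-stranded 16-mer DNA library in Tris/NaCl/DTT/glycerol buffer, then washed, crosslinked with 0.1% formaldehyde, proximity-ligated (BsaI/T4 ligase, 1 h, 37 °C), PCR-amplified and sequenced on an Illumina NextSeq500. Binding signal is each hexamer's read frequency for a factor divided by its frequency for the tag-only sample.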
# [2] = biological target: T2, ELK1 (Homo sapiens, UniProt P19419 1-428)
# T2 sequence: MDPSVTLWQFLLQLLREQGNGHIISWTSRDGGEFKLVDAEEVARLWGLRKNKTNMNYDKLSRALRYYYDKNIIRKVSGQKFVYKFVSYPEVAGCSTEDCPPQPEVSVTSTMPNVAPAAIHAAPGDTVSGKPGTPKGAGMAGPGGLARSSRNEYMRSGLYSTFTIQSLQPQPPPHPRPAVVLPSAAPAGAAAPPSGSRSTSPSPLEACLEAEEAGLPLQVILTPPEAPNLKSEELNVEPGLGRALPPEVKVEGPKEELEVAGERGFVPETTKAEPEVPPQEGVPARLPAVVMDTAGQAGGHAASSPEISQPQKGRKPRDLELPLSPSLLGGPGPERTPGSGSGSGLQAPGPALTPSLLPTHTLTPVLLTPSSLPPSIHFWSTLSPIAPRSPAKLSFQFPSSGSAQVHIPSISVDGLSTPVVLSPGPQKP
# Procedure, shortened: as §1
# [3] = biological target: T3, GABPA (Homo sapiens, UniProt Q06546 1-454)
# T3 sequence: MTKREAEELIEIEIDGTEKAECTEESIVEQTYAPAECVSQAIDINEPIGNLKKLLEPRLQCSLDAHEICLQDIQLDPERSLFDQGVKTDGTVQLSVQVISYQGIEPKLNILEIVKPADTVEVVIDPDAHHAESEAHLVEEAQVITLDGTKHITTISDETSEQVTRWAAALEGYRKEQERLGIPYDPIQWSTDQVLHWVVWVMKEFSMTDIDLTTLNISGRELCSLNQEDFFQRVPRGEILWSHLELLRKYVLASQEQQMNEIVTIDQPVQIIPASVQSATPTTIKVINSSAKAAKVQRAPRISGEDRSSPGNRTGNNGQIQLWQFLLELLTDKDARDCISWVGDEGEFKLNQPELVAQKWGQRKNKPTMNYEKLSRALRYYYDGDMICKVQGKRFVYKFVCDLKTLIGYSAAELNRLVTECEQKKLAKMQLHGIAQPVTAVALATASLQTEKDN
# Procedure, shortened: as §1
# [4] = biological target: T4, ERG (Homo sapiens, UniProt P11308 1-479)
# T4 sequence: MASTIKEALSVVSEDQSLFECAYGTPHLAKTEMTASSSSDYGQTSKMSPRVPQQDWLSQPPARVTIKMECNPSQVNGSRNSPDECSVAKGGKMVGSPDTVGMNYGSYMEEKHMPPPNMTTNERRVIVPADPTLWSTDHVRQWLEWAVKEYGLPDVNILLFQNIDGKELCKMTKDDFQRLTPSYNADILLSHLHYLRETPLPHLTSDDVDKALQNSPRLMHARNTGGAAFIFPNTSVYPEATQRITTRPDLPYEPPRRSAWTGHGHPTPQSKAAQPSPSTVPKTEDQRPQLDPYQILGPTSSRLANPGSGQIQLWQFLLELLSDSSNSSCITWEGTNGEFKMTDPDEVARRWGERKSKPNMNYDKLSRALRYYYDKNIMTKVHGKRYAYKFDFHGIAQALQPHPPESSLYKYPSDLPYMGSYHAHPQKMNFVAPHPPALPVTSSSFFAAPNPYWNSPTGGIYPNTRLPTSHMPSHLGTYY
# Procedure, shortened: as §1
# [5] = biological target: ELF1 (Homo sapiens, UniProt P32519 1-619)
# ELF1, sequence (P32519 whole entry): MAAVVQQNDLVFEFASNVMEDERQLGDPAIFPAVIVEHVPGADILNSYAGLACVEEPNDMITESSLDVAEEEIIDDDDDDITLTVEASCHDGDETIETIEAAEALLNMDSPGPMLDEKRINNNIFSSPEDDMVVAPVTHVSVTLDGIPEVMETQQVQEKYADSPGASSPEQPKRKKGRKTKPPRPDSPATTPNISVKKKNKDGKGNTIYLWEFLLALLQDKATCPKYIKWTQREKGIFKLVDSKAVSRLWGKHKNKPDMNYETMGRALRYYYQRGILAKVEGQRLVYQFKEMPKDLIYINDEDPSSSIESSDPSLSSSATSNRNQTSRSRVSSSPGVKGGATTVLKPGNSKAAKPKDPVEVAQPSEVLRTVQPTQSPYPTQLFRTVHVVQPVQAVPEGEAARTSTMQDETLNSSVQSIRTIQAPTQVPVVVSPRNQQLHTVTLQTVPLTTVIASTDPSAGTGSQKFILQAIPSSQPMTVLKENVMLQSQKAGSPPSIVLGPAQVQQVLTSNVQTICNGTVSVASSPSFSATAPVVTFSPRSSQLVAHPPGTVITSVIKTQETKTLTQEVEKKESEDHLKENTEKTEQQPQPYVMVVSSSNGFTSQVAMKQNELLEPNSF
# Procedure, shortened: as §1
# [6] = biological target: T5, EHF (Homo sapiens, UniProt Q9NZC4 1-300)
# T5 sequence: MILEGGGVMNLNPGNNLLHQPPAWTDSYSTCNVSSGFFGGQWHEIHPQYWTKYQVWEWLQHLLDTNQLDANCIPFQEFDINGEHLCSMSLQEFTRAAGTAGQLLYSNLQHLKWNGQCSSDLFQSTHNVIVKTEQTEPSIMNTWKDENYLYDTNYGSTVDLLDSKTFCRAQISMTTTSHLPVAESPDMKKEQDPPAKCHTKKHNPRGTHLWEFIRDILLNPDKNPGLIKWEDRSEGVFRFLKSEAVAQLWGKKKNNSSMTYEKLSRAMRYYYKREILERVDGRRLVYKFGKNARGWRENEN
# Procedure, shortened: as §1
# [7] = biological target: SPI1 (Homo sapiens, UniProt P17947 1-270)
# Procedure, shortened: as §1
# [8] = biological target: SPIB (Homo sapiens, UniProt Q01892 1-262)
# SPIB, sequence (Q01892 whole entry): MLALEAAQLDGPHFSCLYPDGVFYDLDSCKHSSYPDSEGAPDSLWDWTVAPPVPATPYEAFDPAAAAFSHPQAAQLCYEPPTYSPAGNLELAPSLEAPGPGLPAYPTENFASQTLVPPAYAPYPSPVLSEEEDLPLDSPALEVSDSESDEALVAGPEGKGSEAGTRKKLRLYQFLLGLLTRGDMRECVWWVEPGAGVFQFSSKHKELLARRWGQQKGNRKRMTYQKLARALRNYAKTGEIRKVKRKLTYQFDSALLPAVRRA
# Procedure, shortened: as §1
# [9] = biological target: T6, ELK3 (Homo sapiens, UniProt P41970 1-407)
# T6 sequence: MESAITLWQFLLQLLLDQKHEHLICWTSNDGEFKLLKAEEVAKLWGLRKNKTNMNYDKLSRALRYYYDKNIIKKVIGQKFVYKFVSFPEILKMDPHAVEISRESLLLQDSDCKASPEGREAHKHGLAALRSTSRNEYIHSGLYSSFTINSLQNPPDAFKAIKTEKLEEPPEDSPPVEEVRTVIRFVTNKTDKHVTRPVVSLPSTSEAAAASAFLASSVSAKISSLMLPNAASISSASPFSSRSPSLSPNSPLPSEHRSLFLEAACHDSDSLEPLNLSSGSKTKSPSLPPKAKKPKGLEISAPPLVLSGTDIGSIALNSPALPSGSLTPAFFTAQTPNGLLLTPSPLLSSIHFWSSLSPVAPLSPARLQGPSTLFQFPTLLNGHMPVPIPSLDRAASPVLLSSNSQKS
# Procedure, shortened: as §1
Sequence,binding signal [1],binding signal [2],binding signal [3],binding signal [4],binding signal [5],binding signal [6],binding signal [7],binding signal [8],binding signal [9]
CCATTA,"1.08 fold enrichment (6-mer frequency, TF over GST control)","1.05 fold enrichment (6-mer frequency, TF over GST control)","1.11 fold enrichment (6-mer frequency, TF over GST control)","1.1 fold enrichment (6-mer frequency, TF over GST control)","1.14 fold enrichment (6-mer frequency, TF over GST control)","1.06 fold enrichment (6-mer frequency, TF over GST control)","1.17 fold enrichment (6-mer frequency, TF over GST control)","1.23 fold enrichment (6-mer frequency, TF over GST control)","1.09 fold enrichment (6-mer frequency, TF over GST control)"
ACTACA,"1.32 fold enrichment (6-mer frequency, TF over GST control)","1.21 fold enrichment (6-mer frequency, TF over GST control)","1.32 fold enrichment (6-mer frequency, TF over GST control)","1.16 fold enrichment (6-mer frequency, TF over GST control)","1.19 fold enrichment (6-mer frequency, TF over GST control)","1.15 fold enrichment (6-mer frequency, TF over GST control)","1.13 fold enrichment (6-mer frequency, TF over GST control)","1.28 fold enrichment (6-mer frequency, TF over GST control)","1.11 fold enrichment (6-mer frequency, TF over GST control)"
GTAATC,"1.16 fold enrichment (6-mer frequency, TF over GST control)","1.14 fold enrichment (6-mer frequency, TF over GST control)","1.32 fold enrichment (6-mer frequency, TF over GST control)","1.08 fold enrichment (6-mer frequency, TF over GST control)","1.16 fold enrichment (6-mer frequency, TF over GST control)","1.19 fold enrichment (6-mer frequency, TF over GST control)","1.13 fold enrichment (6-mer frequency, TF over GST control)","1.09 fold enrichment (6-mer frequency, TF over GST control)","1.11 fold enrichment (6-mer frequency, TF over GST control)"
ATCACA,"1.06 fold enrichment (6-mer frequency, TF over GST control)","1.09 fold enrichment (6-mer frequency, TF over GST control)","1.11 fold enrichment (6-mer frequency, TF over GST control)","1.02 fold enrichment (6-mer frequency, TF over GST control)","1.13 fold enrichment (6-mer frequency, TF over GST control)","1.04 fold enrichment (6-mer frequency, TF over GST control)","1.06 fold enrichment (6-mer frequency, TF over GST control)","1.02 fold enrichment (6-mer frequency, TF over GST control)","1.13 fold enrichment (6-mer frequency, TF over GST control)"
AAACGG,"1.17 fold enrichment (6-mer frequency, TF over GST control)","1.24 fold enrichment (6-mer frequency, TF over GST control)","1.13 fold enrichment (6-mer frequency, TF over GST control)","1.3 fold enrichment (6-mer frequency, TF over GST control)","1.21 fold enrichment (6-mer frequency, TF over GST control)","1.26 fold enrichment (6-mer frequency, TF over GST control)","1.47 fold enrichment (6-mer frequency, TF over GST control)","1.23 fold enrichment (6-mer frequency, TF over GST control)","1.22 fold enrichment (6-mer frequency, TF over GST control)"
AAGAAT,"1.13 fold enrichment (6-mer frequency, TF over GST control)","1.17 fold enrichment (6-mer frequency, TF over GST control)","1.13 fold enrichment (6-mer frequency, TF over GST control)","1.15 fold enrichment (6-mer frequency, TF over GST control)","1.11 fold enrichment (6-mer frequency, TF over GST control)","1.14 fold enrichment (6-mer frequency, TF over GST control)","1.18 fold enrichment (6-mer frequency, TF over GST control)","1.14 fold enrichment (6-mer frequency, TF over GST control)","1.1 fold enrichment (6-mer frequency, TF over GST control)"
TTTGGA,"1.15 fold enrichment (6-mer frequency, TF over GST control)","1.14 fold enrichment (6-mer frequency, TF over GST control)","1.24 fold enrichment (6-mer frequency, TF over GST control)","1.11 fold enrichment (6-mer frequency, TF over GST control)","1.18 fold enrichment (6-mer frequency, TF over GST control)","1.09 fold enrichment (6-mer frequency, TF over GST control)","1.19 fold enrichment (6-mer frequency, TF over GST control)","1.22 fold enrichment (6-mer frequency, TF over GST control)","1.14 fold enrichment (6-mer frequency, TF over GST control)"
